# Screens as filed in PubChem.
# Sampled rows, rich in hits. Any-hit rate of the full collection: about 3.5%.
# PPC-1+TRAIL kill: kills PPC-1 cancer cells in the presence of TRAIL; actives 0.41% (n = 220,000); PPC-1 cells + TRAIL, ATPLite viability luminescence; cell killing (% activity), % at 4 µM or 5 µM;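 active = cell killing above 50% in the first pass at 4 µM, then a duplicate retest at 5 µM averaging 50% or more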;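 also: plate controls were cells with TRAIL plus DMSO for no effect and medium-only wells lacking cells for full effect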
# TWEAK-Fn14 inh: blocks TWEAK-Fn14 interaction in a reporter cell assay; TWEAK-stimulated Fn14 reporter cells, luciferase luminescence, 8 h; inhibition, % at 10 µM; AID 1159606; actives 2% (n = 360,000); in the data active = inhibition above about 50%
# HSP90 refold inh: inhibitors of HSP90 luciferase refolding in rabbit reticulocyte lysate; luciferase refolding luminescence, 3 h; inhibition, % at 5.6 µM; actives 0.91% (n = 290,000); AID 1789;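 active = inhibition above the screen-wide mean plus 3 SD, computed separately per campaign, cut at about 16% in these data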;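 also: 0% = DMSO wells and 100% = 60 µM geldanamycin wells; inhibitors lower the luminescence because luciferase stays unfolded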
# TRAIL sens C8: caspase-8 TRAIL sensitization; NB7+C8 cells + TRAIL, ATPlite viability luminescence; inhibition (viability loss, TRAIL sensitization), % at 10 µM; actives 1% (n = 360,000);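 active = compounds causing at least 50% loss of cell viability in the single-dose screen, relative to plate controls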
# Platelet DG rel: modulates dense granule release in human platelets; inhibition, %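 (compounds screened at 7.5 µM in platelet-rich plasma)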; human platelet-rich plasma, SFLLRN dense granule ATP release, luminescence; actives 0.22% (n = 300,000);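 active = mean replicate score, as percent of positive control, at or above 50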
# TROY signal inh: TROY signaling inhibition; Q293 LMP1-TROYcd NF-kB luciferase reporter, 4 h; inhibition, % at 10 µM; actives 0.98% (n = 360,000); AID 1347056;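 active = compounds whose plate-normalised and pattern-corrected inhibition of the luciferase reporter signal at the single screening dose is 50% or more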
# PPC1 cytotox: kills PPC-1 cells. shares compounds with PPC-1+TRAIL kill. PPC-1 viability, ATPlite luminescence, overnight. cytotoxicity, % at 5 µM. actives 50% (n = 1,200). AID 1447;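 active = reconfirmed compounds whose average cytotoxicity reaches 50% or more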;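 also: 0% = DMSO-treated cells and 100% = wells holding medium but no cells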
# * hit, by the source's call; nt = no result shown.
SMILES,PPC-1+TRAIL kill,TWEAK-Fn14 inh,HSP90 refold inh,TRAIL sens C8,Platelet DG rel,TROY signal inh,PPC1 cytotox
O=C(Nc1nc2ccc(F)cc2s1)c1ccccn1,60*,nt,56*,nt,28,nt,62*
O=C(Nc1nc(-c2ccccc2)cs1)c1ccccc1F,nt,-27,2,-4,-2,-8,nt
CC(C)(C)c1ccc(C(=O)NCC(=O)N2CCC3(CC2)NCCc2[nH]cnc23)cc1,nt,1,-4,-12,0,11,nt
COC(=O)CC1C(=O)NC2CCCCC2N1C(=O)CCl (stereo not drawn),-1,15,1,-17,1,4,nt
COC(=O)c1cc(NC(=O)c2cccs2)ccc1N1CCOCC1,nt,0,-4,-7,3,12,nt
Nc1nc(CCl)nc(Nc2ccccc2)n1,24,13,3,9,-3,-3,nt
Cc1ccccc1NC(=O)Cc1cn(C)c2ccccc12,4,-6,1,6,-1,-13,-9
Cc1ccc(NC(=O)c2cnn(-c3ccccc3)c2C)c(C)c1,nt,-30,-1,9,-1,-17,nt
Cc1cc(C)cc(OCC(=O)NC2=NCCS2)c1,-3,-7,-1,3,3,-15,0
COC(=O)CN(c1cccc(C)c1)S(=O)(=O)c1ccccc1,nt,-9,3,25,6,-18,nt
N/C(=N\OC(=O)c1cccc(Cl)c1)c1ccncc1,4,-41,2,0,-9,-77,nt
CCOCCCNCc1ccc(OC)cc1,-12,18,4,-12,-4,-11,nt
CCOC(=O)c1sc(NC(=O)c2cccs2)cc1C,60*,-40,-4,49,33,-41,60*
CCOC(=O)c1sc(NC(=O)CCN2C(=O)C3CCCCC3C2=O)cc1C (stereo not drawn),nt,-2,nt,-1,nt,-3,nt
O=C(Nc1cccc([N+](=O)[O-])c1)c1ccc(-c2ccccc2)cc1,-5,2,-4,10,-4,-17,nt
Cc1nc(-c2coc3cc(OCC(=O)O)ccc3c2=O)cs1,45,16,8,50*,15,-20,46
COc1ccc(CCNc2cc(N3CCN(C(=O)c4ccc(C)cc4)CC3)ccc2[N+](=O)[O-])cc1OC,40,nt,2,nt,-6,nt,nt
COc1cc(N/N=C/c2ccc(N(C)C)cc2)ncn1,69*,60*,16,77*,57*,43,69*
CC1C(=O)N2CCCc3cc(S(=O)(=O)N(C)c4ccccc4)cc1c32 (stereo not drawn),nt,-1,-1,-8,-5,-21,nt
C=CCc1cccc(C=Nc2c[nH]c(=O)[nH]c2=O)c1O,nt,3,-6,2,3,-3,nt
COc1ccc(N(C(=O)c2ccncc2)S(=O)(=O)c2cccs2)cc1,6,22,3,-10,14,13,nt
O=C(c1cccc(C(F)(F)F)c1)N1CCC(=O)N(C(CO)Cc2ccccc2)CC1 (stereo not drawn),nt,1,nt,-26,-11,4,nt
CCOC(=O)C1=C(COC(=O)COc2ccc(C(C)=O)cc2)NC(=O)NC1C (stereo not drawn),nt,3,nt,20,-8,-8,nt
O=C(Nc1cnc2ccccn2c1=O)c1ccc(Cl)cc1Cl,37,82*,15,62*,4,73*,48
CCNC(=S)NNC(=O)c1cc(-c2cccc(C)c2)nc2ccccc12,66*,-36,2,61*,37,-30,65*
SMILES,PPC-1+TRAIL kill,TWEAK-Fn14 inh,HSP90 refold inh,TRAIL sens C8,Platelet DG rel,TROY signal inh,PPC1 cytotox
CC(=O)c1c(C)[nH]c(C(=O)NCc2ccccc2Cl)c1C,nt,-8,1,1,0,-14,nt
CC(=O)NC(c1ccccc1)c1nc(-c2cccc(C#N)c2)cs1 (stereo not drawn),nt,6,nt,-20,nt,0,nt
CCC1Oc2ccccc2C(=O)N(CC(=O)c2ccc3c(c2)OCCO3)C1=O (stereo not drawn),nt,-40,-3,16,-1,-35,nt
COc1ccc(-c2ccc3c(c2)S(=O)(=O)c2cccc(C(=O)N4CCN(c5ccc(Cl)cn5)CC4)c2C3=O)cc1OC,nt,33,nt,13,nt,20,nt
COc1ccc(C(=O)/C(=C/N(C)C)S(=O)(=O)c2ccccc2)cc1,-17,10,6,33,8,-35,-44
Cc1ccc(F)cc1C(=O)N1CCCCC1c1cc(C(=O)NC(C)C)no1 (stereo not drawn),nt,0,nt,6,nt,-7,nt
Cn1cc(S(=O)(=O)NC2CCCCC2)c(=O)n(C)c1=O,nt,19,nt,-8,-10,-32,nt
COc1ccc(/C=C2\SC(=Nc3ccccc3)NC2=O)cc1,nt,nt,1,nt,-3,nt,nt
O=C(Nc1ccc2c(c1)OCO2)Nc1ccc2c(c1)OCO2,25,-30,-4,23,5,-41,13
O=C(N/N=C/c1ccc(Cl)c([N+](=O)[O-])c1)c1cc(-c2ccc3c4c(cccc24)CC3)n[nH]1,42,64*,0,10,52*,6,33
CC(C)c1nnc(NC(=O)c2nc(S(=O)(=O)Cc3ccccc3F)ncc2Cl)s1,nt,nt,-2,nt,-17,nt,nt
N=c1oc2ccccc2cc1C(=O)Nc1cccc(F)c1,nt,50,-7,12,4,-11,nt
CCOc1ccc(Oc2cc(NC(=O)c3ccco3)cc([N+](=O)[O-])c2)cc1,28,-1,0,5,nt,-32,nt
O=C(/C=C/c1ccccc1)Nc1nc(-c2ccncc2)cs1,-3,30,2,41,10,53*,nt
COc1ccc(OC)c(C(=O)NC(CC(N)=O)c2ccc(N3CCN(c4ccc(F)cc4)CC3)c([N+](=O)[O-])c2)c1 (stereo not drawn),nt,-16,-2,-1,11,-29,nt
CCOc1ccccc1C1CC(=O)Nc2cc3c(cc21)OCCO3 (stereo not drawn),4,17,1,-8,-5,23,nt
Cc1ccc(-n2c(-c3ccc(Br)cc3)c[n+]3c2CCc2ccc4cccnc4c2-3)cc1,48,-59,2,65*,-9,44,43
Cc1nn(-c2nc3ccccc3[nH]2)c(=O)c2ccccc12,97*,105*,99*,96*,81*,92*,97*
COC(=O)c1cn[nH]c1NC(=S)Nc1ccccc1C,21,-12,-1,-7,-3,-30,nt
COc1cccc2nc3cc(C)c(C)cc3nc12,70*,-1,14,68*,70*,9,68*
CCOC(=O)c1cc2sccc2n1CC(=O)Nc1ccc(OC)c(OC)c1,9,1,2,6,0,2,7
COc1ccc(-c2cc(=O)c3cc(O)ccc3o2)cc1,19,-31,2,32,13,-86,29
O=c1oc2ccccc2cc1-c1csc(NN=C2CCCCC2)n1,8,31,-4,11,-12,17,nt
